Source: PubChem BioAssay AID1159580 (chemical genetic matrix, 2015)
Screen size: about 5,500 compounds; about 2,000 (36%) were called active. Roughly 18% stayed inconclusive and do not appear here. Cut-off read from the data, not from the text of the source: active = normalized growth mostly below about 0.91 (no sharp cut-off); inconclusive = no clear call, values can overlap the other calls; inactive = mostly above about 0.92. The list shows a part of the results.

Test: chemical genetic growth profiling, strain panel (AID 1159580);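 note: tested at 20 µM; growth read once vehicle control cultures reached saturation at 30 °C; 1 = growth at the plate median or of vehicle wells; lower values mean less growth of the strain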
Conditions: S. cerevisiae deletion strains, growth OD
[1] = locus YBR229C, strain ROT2, hits give low values
[2] = locus YDL101C, strain DUN1, hits give low values
[3] = locus YEL061C, strain CIN8, hits give low values
[4] = locus YGR078C, strain PAC10, hits give low values
[5] = locus YHR030C, strain SLT2, hits give low values
[6] = locus YJR043C, strain POL32, hits give low values
[7] = locus YLR039C, strain RIC1, hits give low values
[8] = locus YLR262C, strain YPT6, hits give low values
[9] = locus YMR263W, strain SAP30, hits give low values
[10] = locus YNL322C, strain KRE1, hits give low values
[11] = locus YPL055C, strain LGE1, hits give low values
[12] = locus YPL241C, strain CIN2, hits give low values

Measured: normalized growth

O=c1c2ccccc2oc2ccc(O)cc12
active: locus YCL029C, strain bik1, hits give low values 0.865 | locus YDL035C, strain GPR1, hits give low values 0.814 | locus YDL074C, strain BRE1, hits give low values 0.737 | [2] 0.791 | locus YDL134C, strain PPH21, hits give low values 0.759 | locus YDL185W, strain tfp1, hits give low values 0.901 | locus YDL192W, strain arf1, hits give low values 0.864 | locus YDR162C, strain NBP2, hits give low values 0.368 | locus YDR318W, strain mcm21, hits give low values 0.896 | locus YDR502C, strain sam2, hits give low values 0.895 | [3] 0.863 | locus YGL086W, strain mad1, hits give low values 0.854 | locus YGL248W, strain PDE1, hits give low values 0.811 | [4] 0.736 | locus YGR135W, strain pre9, hits give low values 0.856 | [5] 0.738 | locus YHR129C, strain ARP1, hits give low values 0.889 | locus YIL066C, strain RNR3, hits give low values 0.767 | locus YJL095W, strain BCK1, hits give low values 0.516 | locus YJL187C, strain SWE1 (second series), hits give low values 0.828 | locus YKR001C, strain vps1, hits give low values 0.509 | [7] 0.49 | locus YLR058C, strain SHM2, hits give low values 0.886 | [8] 0.461 | locus YLR268W, strain sec22, hits give low values 0.859 | locus YLR330W, strain CHS5, hits give low values 0.834 | locus YLR371W, strain rom2, hits give low values 0.894 | locus YLR418C, strain cdc73, hits give low values 0.786 | locus YML016C, strain PPZ1, hits give low values 0.915 | locus YML032C, strain rad52, hits give low values 0.757 | locus YMR223W, strain ubp8, hits give low values 0.895 | [9] 0.833 | locus YNL233W, strain BNI4, hits give low values 0.782 | locus YNL271C, strain bni1, hits give low values 0.915 | locus YNL307C, strain MCK1, hits give low values 0.63 | locus YNR052C, strain pop2, hits give low values 0.871 | locus YOL147C, strain pex11, hits give low values 0.926 | locus YOR069W, strain VPS5, hits give low values 0.919 | locus YOR184W, strain ser1, hits give low values 0.746 | locus YPR163C, strain tif3, hits give low values 0.772
inactive: locus YBR021W, strain FUR4, hits give low values 1.13 | [1] 0.952 | locus YDR101C, strain arx1, hits give low values 0.922 | locus YDR388W, hits give low values 0.937 | locus YER110C, hits give low values 0.919 | locus YER155C, strain BEM2, hits give low values 0.978 | locus YER167W, strain BCK2, hits give low values 0.949 | locus YGL078C, strain dbp3, hits give low values 0.962 | locus YGR252W, strain gcn5, hits give low values 0.847 | locus YHR079C, strain IRE1 (second series), hits give low values 0.961 | locus YHR094C, strain hxt1, hits give low values 0.977 | locus YHR200W, strain rpn10, hits give low values 0.956 | locus YIL073C, strain SPO22, hits give low values 0.815 | locus YIL125W, strain kgd1, hits give low values 0.962 | locus YIR030C, strain dcg1, hits give low values 0.933 | locus YJL134W, strain LCB3, hits give low values 0.941 | locus YJL168C, strain set2, hits give low values 0.948 | [6] 0.981 | locus YKL009W, strain mrt4, hits give low values 0.939 | locus YKL068W, hits give low values 1.01 | locus YKL085W, strain MDH1 (second series), hits give low values 0.976 | locus YKL085W, strain MDH1, hits give low values 0.976 | locus YLR102C, strain apc9, hits give low values 0.984 | locus YLR342W, strain FKS1 (second series), hits give low values 0.918 | locus YML124C, strain tub3, hits give low values 0.945 | locus YMR078C, strain ctf18, hits give low values 0.938 | locus YMR307W, strain GAS1, hits give low values 0.881 | locus YNL067W, strain RPL9B, hits give low values 0.871 | locus YNL250W, strain rad50, hits give low values 0.917 | locus YNL298W, strain CLA4, hits give low values 0.941 | [10] 0.948 | locus YOL012C, strain htz1 1.06 | locus YOR061W, strain CKA2, hits give low values 0.924 | locus YOR136W, strain idh2, hits give low values 0.957 | locus YOR144C, strain elg1, hits give low values 0.943 | locus YOR316C, strain cot1, hits give low values 0.967 | [11] 0.827 | [12] 0.941 | locus YPR119W, strain clb2, hits give low values 0.949 | locus YPR141C, strain kar3, hits give low values 0.965 | locus YPR167C, strain met16, hits give low values 0.934 | strain wtn01, hits give low values 0.931

O=C(O)c1coc2ccccc2c1=O
active: locus YCL061C, strain MRC1, hits give low values 0.906 | [7] 0.665 | [8] 0.764 | [12] 0.833
inactive: locus YAL013W, strain DEP1, hits give low values 1 | [1] 0.99 | [2] 0.973 | locus YDR150W, strain NUM1, hits give low values 0.908 | [3] 1.02 | [4] 0.995 | locus YGR229C, strain SMI1, hits give low values 0.999 | [5] 0.867 | locus YHR087W, strain rtc3, hits give low values 0.96 | locus YJL187C, strain SWE1, hits give low values 0.992 | [6] 1 | locus YJR075W, strain HOC1, hits give low values 0.897 | locus YKL190W, strain CNB1, hits give low values 1.01 | locus YLR058C, strain SHM2 (second series), hits give low values 0.995 | locus YLR085C, strain ARP6, hits give low values 0.853 | locus YML094W, strain GIM5, hits give low values 0.96 | locus YMR219W, strain ESC1, hits give low values 0.964 | [9] 0.978 | locus YNL153C, strain GIM3, hits give low values 0.982 | locus YNL298W, strain CLA4 (second series), hits give low values 1 | [10] 0.994 | locus YNR030W, strain Alg12, hits give low values 0.888 | locus YOL006C, strain TOP1, hits give low values 0.852 | [11] 0.906 | locus YPR135W, strain CTF4, hits give low values 0.892
